Measured values as given in PubChem BioAssay AID2057 (The Scripps Research Institute Molecular Screening Center, 2009).
Out of some 320,000 compounds screened, about 2,100 (0.66%) were called active. This is one part of a sample in which actives are shown more often than they occur. Values without a mark were called inactive.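 Rule for the calls: active = inhibition above the mean inhibition of all tested compounds plus 3 SD, set per campaign (cut at about 40% in these data); inactive = the rest.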

Target: Induced myeloid leukemia cell differentiation protein Mcl-1 (Homo sapiens) (UniProt Q07820)
Assay: MCL1-BIM peptide interaction disruptors – biochemical, fluorescence polarization, primary screen (AID 2057);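 note: 0% = DMSO wells and 100% = unlabeled Bim-BH3 peptide control; higher means more loss of mP so more displacement of Bim peptide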
Details: GST-MCL1 / FITC-Bim-BH3 fluorescence polarization; at 10.9 µM; active compounds read high

Sequence of Induced myeloid leukemia cell differentiation protein Mcl-1 (Homo sapiens) (Q07820 whole entry, looked up): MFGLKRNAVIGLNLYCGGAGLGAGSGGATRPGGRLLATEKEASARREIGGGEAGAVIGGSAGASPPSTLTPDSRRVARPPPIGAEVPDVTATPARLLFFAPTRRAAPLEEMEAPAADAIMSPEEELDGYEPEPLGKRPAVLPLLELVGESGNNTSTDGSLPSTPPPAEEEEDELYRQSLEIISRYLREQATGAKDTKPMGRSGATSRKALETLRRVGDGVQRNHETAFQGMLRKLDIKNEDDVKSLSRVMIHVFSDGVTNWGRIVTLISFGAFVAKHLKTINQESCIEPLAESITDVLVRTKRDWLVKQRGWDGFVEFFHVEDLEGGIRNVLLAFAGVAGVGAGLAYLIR

Compared with `Cc1c(CN2CCCCC2)c(O)n(CCO)c(=O)c1C#N`, `CCCCCCn1c(CN2CCCC(C)C2)nc2c1c(=O)n(C)c(=O)n2C` (stereo not given) is lower in inhibition: 18.2% for the first, 4.79% for the second.

Going from `O=C(COC(=O)c1ncc(Cl)c(Cl)c1Cl)NC1CCS(=O)(=O)C1` (stereo not given) to `CCN(CC(=O)NC1CCS(=O)(=O)C1)S(=O)(=O)c1ccccc1` (stereo not given), the inhibition falls from -1.74% to -7.02%.

Compared with `O=C(CN1CCN(c2ccccc2O)CC1)NC(=O)NCc1ccccc1`, `O=C1c2ccccc2C(=O)c2c1cccc2N1CCN(Cc2ccccc2)CC1` is higher in inhibition: 5.09% for the first, 7.86% for the second.

Going from `CC(=O)c1ccc(NC(=O)CCc2nnc3ccc(NCc4ccco4)nn23)cc1` to `Cc1ccc(NC(=S)NC(=O)c2ccc(-c3ccccc3)cc2)cc1`, the inhibition rises from 2.1% to 4.74%.

First: CC(C)CCN1CCN(Cc2cn[nH]c2C2CCCCC2)CC1CCO (stereo not given)
Second: CCC(C)CN1CCC(CO)(Cc2ccccc2Cl)CC1 (stereo not given)
The inhibition of the first is lower: -6.25% for the first, 0.34% for the second.

Going from `CN(C)S(=O)(=O)c1ccc(N/C=C(\[N+](=O)[O-])S(=O)(=O)c2ccccc2)cc1` to `CC(=O)Nc1ccc(S(=O)(=O)NC2Cc3ccccc3C2)cc1`, the inhibition falls from 2.14% to 1.26%.

Going from `CC(NCc1nc2ccccc2n1C)C12CC3CC(CC(C3)C1)C2` (stereo not given) to `O=C(O)CCn1c(Cc2ccccc2)nc2ccccc21`, the inhibition rises from -2.96% to 1.68%.

First: Cc1c(-c2ccccc2)nc(N)c(C#N)c1-c1cccs1
Second: CCc1c(-c2ccccc2)nc(N)c(C#N)c1-c1cccs1
The inhibition of the first is lower: 4.53% for the first, 11.5% for the second.

Compared with `COc1ccc(C2/C=C\CN(S(=O)(=O)c3cccs3)CC(=O)N2Cc2ccc(F)cc2)cc1` (stereo not given), `COc1ccc(CCN2C(=O)N(c3ccc(OC)cc3)C(=O)C2CC(=O)Nc2ccc(OC)cc2)cc1` (stereo not given) is lower in inhibition: 3.81% for the first, 2.06% for the second.

First: O=C(CCS(=O)(=O)c1ccccc1)NC1CCCC1
Second: COC(=O)c1sc(C(F)(F)F)c(-c2ccccc2)c1S(=O)(=O)N(C)C
The inhibition of the first is lower: -0.76% for the first, 4.01% for the second.

Going from `CC(=O)c1ccc(N2C(=NC(=O)C(C)C)SC3CS(=O)(=O)CC32)cc1` (stereo not given) to `CCC(=O)c1ccc(OCC(=O)Nc2ccc(N3CCCCC3)cc2)cc1`, the inhibition falls from 2.13% to 0.81%.

Going from `Cc1cc2ccccc2n1CCNC(=O)COc1ccc2ccccc2c1` to `O=C(Cn1cnc2ccccc21)Nc1ccccc1-c1ccccc1`, the inhibition rises from 2.6% to 6.02%.

Going from `O=C(O)C1C2CC2CN1C(=O)c1ccc(Cl)cc1Cl` (stereo not given) to `Cc1cc(Cl)ccc1NNC(=O)c1snnc1C`, the inhibition rises from 0.95% to 6.52%.

Going from `Cc1cccc(C)c1Nc1c(-c2ccccc2O)nc2ncccn12` to `O=C(COC(=O)c1cccc(Br)c1)Nc1cccc2c1C(=O)c1ccccc1C2=O`, the inhibition falls from 0.37% to -1.24%.

Going from `COc1ccc(OC)c2[nH]c(=O)c(CCNC(=O)C(=O)c3c[nH]c4ccccc34)cc12` to `O=C(CNC(=O)Cc1ccccc1)N=Nc1c(O)[nH]c2ccc(Br)cc12`, the inhibition falls from 7.82% to 4.04%.

First: CCn1c(=S)sc2c(=O)n(CC(=O)Nc3cccc(Br)c3)c(C)nc21
Second: Cc1cc(C)cc(NC(=O)NCc2ccccn2)c1
The inhibition of the first is lower: -2.89% for the first, 1.97% for the second.

Compared with `COc1cccc(NC(=O)C2C(c3ccccc3)C2(Cl)Cl)c1` (stereo not given), `Cc1nc2cc(NC(=O)NCc3ccccc3)ccc2o1` is lower in inhibition: 6.86% for the first, -6.46% for the second.

First: CCN1CCN(CC(=O)c2cc(OC)c(OC)c(OC)c2)CC1
Second: Cc1cc(C)c(CN2CCN(C(=O)Cn3ccc(NC(=O)OCc4ccccc4)nc3=O)CC2)c(C)c1
The inhibition of the first is lower: 0.87% for the first, 2.72% for the second.

First: O=C(OCC1OC(Oc2ccc(O)cc2)C(O)C(O)C1O)c1ccccc1 (stereo not given)
Second: COc1ccc(/C(N)=N/OC(=O)CCCc2ccccc2)cc1
The inhibition of the first is lower: -1.58% for the first, -1.09% for the second.

Compared with `COC(=O)C(C)Sc1ccc2nnc(-c3cccc(F)c3)n2n1` (stereo not given), `COc1ccc2oc(=O)c(C(=O)NCc3ccccn3)cc2c1` is higher in inhibition: -5.54% for the first, 0.27% for the second.

Going from `O=C1c2ccccc2C(=O)c2c1cccc2N1CCN(C/C=C/c2ccccc2)CC1` to `N/C(=N\OC(=O)CCc1ccccc1)c1cccnc1`, the inhibition falls from 13.8% to 4.17%.

Going from `Cc1ccc(S(=O)(=O)N2CC(C)N(S(C)(=O)=O)C2)cc1` (stereo not given) to `Cc1ccc(C(=O)NC(=S)NCCN2CCOCC2)cc1`, the inhibition falls from 7.35% to 6.07%.

Compared with `CC1CCc2sc(C(=O)NCC(c3ccco3)N3CCCCC3)cc2C1` (stereo not given), `CCOc1cc(NC(=S)NCCCOC)c(OCC)cc1NC(=O)c1ccco1` is higher in inhibition: -3.03% for the first, 9.31% for the second.

First: CC(=O)Nc1ccc(Nc2cc(C)nc(Nc3ccc(NC(C)=O)cc3)n2)cc1
Second: Oc1[nH]c2ccc(Br)cc2c1N=Nc1nn[nH]n1
The inhibition of the first is lower: -11.2% for the first, 6.9% for the second.

`CCCSC(=S)NC1CCS(=O)(=O)C1` (stereo not given) was tested, and the inhibition was 2.09%.

In the case of `CCCn1c(O)c(CN2CCCC(C)C2)c(C)c(C#N)c1=O` (stereo not given), the inhibition was 57.2% (active).
`CN1CCc2nc(SC(C(=O)O)c3ccccc3)c(C#N)c(-c3cccs3)c2C1` (stereo not given) was tested, and the inhibition was 45.7% (active).
In the case of `Cc1cc2ccccc2n1CCC(=O)O`, the inhibition was 49.7% (active).
With `O=C(COC(=O)Cn1cnc2ccccc21)Nc1cccc2c1C(=O)c1ccccc1C2=O` the inhibition was 155% (active).
For `O=C(OCC1O[C@@H](OC(=O)c2cc(O)c(O)c(O)c2)[C@@H](OC(=O)c2cc(O)c(O)c(O)c2)[C@@H](OC(=O)c2cc(O)c(O)c(O)c2)[C@@H]1OC(=O)c1cc(O)c(O)c(O)c1)c1cc(O)c(O)c(O)c1` (stereo not given in full), the inhibition was 74.8% (active).
With `O=C1c2ccccc2C(=O)c2c1cccc2N1CCN(CCO)CC1` the inhibition was 60.6% (active).
In the case of `NS(=O)(=O)c1ccc(N=Nc2c(O)[nH]c3ccc(Br)cc23)cc1`, the inhibition was 44.2% (active).
For `Cc1ccc(C(=O)NC(=S)Nc2ccc(N3CCOCC3)cc2)cc1`, the inhibition was 46.3% (active).
In the case of `N/C(=N\OC(=O)CCc1ccccc1)c1ccc(Cl)cc1`, the inhibition was 64.4% (active).
For `COCCNC(=O)Nc1ccc2nc(-c3ccco3)c(-c3ccco3)nc2c1`, the inhibition was 131% (active).
With `O=C(NCc1ccccn1)c1ccc2nc(-c3ccco3)c(-c3ccco3)nc2c1` the inhibition was 106% (active).
